Results: PubChem BioAssay AID1159580 (chemical genetic matrix, 2015)
Values joined by “and” are separate entries in the source; they are usually repeats but may differ in a detail not shown here. Equal entries are not always repeated. About 2,000 (36%) of roughly 5,500 compounds were called active. Not shown: some 18% with an inconclusive outcome. Cut-off read from the data, not from the text of the source: active = normalized growth mostly below about 0.91 (no sharp cut-off); inconclusive = no clear call, values can overlap the other calls; inactive = mostly above about 0.92. The list shows a part of the results.

Test: chemical genetic growth profiling, strain panel (AID 1159580);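 note: tested at 20 µM; growth read once vehicle control cultures reached saturation at 30 °C; 1 = growth at the plate median or of vehicle wells; lower values mean less growth of the strain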
Details: S. cerevisiae deletion strains, growth OD

Measured: normalized growth

CN(C)[C@@H]1C(=O)C(C(N)=O)=C(O)[C@@]2(O)C(=O)C3=C(O)c4c(O)cccc4[C@@](C)(O)[C@H]3[C@H](O)[C@@H]12
inactive: locus YAL013W, strain DEP1, stronger effect = lower value 1.01 | locus YAL021C, strain ccr4, stronger effect = lower value 1.02 | locus YAL026C, strain drs2, stronger effect = lower value 1.01 | locus YAL030W, strain snc1, stronger effect = lower value 1 | locus YBL061C, strain skt5, stronger effect = lower value 1.02 | locus YBR009C, strain hhf1, stronger effect = lower value 1.01 | locus YBR021W, strain FUR4, stronger effect = lower value 0.99 | locus YBR023C, strain chs3, stronger effect = lower value 1.02 | locus YBR171W, strain sec66, stronger effect = lower value 1.02 | locus YBR229C, strain ROT2, stronger effect = lower value 1 | locus YBR231C, strain swc5, stronger effect = lower value 0.991 | locus YBR279W, strain paf1, stronger effect = lower value 1.02 | locus YCL011C, strain gbp2, stronger effect = lower value 1.01 | locus YCL016C, strain dcc1, stronger effect = lower value 1.01 | locus YCL029C, strain bik1, stronger effect = lower value 0.998 | locus YCL061C, strain MRC1, stronger effect = lower value 1.01 | locus YCL069W, strain vba3, stronger effect = lower value 1.02 | locus YCR088W, strain abp1, stronger effect = lower value 1.02 | locus YDL005C, strain med2, stronger effect = lower value 1.02 | locus YDL035C, strain GPR1, stronger effect = lower value 1 | locus YDL040C, strain nat1, stronger effect = lower value 1.03 | locus YDL074C, strain BRE1, stronger effect = lower value 1.01 | locus YDL101C, strain DUN1, stronger effect = lower value 1.01 | locus YDL134C, strain PPH21, stronger effect = lower value 0.995 | locus YDL185W, strain tfp1, stronger effect = lower value 0.988 | locus YDL192W, strain arf1, stronger effect = lower value 0.998 | locus YDR001C, strain nth1, stronger effect = lower value 1.02 | locus YDR069C, strain doa4, stronger effect = lower value 1 | locus YDR101C, strain arx1, stronger effect = lower value 1.01 | locus YDR137W, strain rgp1, stronger effect = lower value 0.975 | locus YDR150W, strain NUM1, stronger effect = lower value 1.01 | locus YDR159W, strain sac3, stronger effect = lower value 1.05 | locus YDR162C, strain NBP2, stronger effect = lower value 0.992 | locus YDR195W, strain ref2 1.01 | locus YDR297W, strain sur2, stronger effect = lower value 1.02 | locus YDR318W, strain mcm21, stronger effect = lower value 0.999 | locus YDR334W, strain swr1, stronger effect = lower value 1.01 | locus YDR335W, strain msn5, stronger effect = lower value 1.02 | locus YDR388W, stronger effect = lower value 1 | locus YDR392W, strain spt3, stronger effect = lower value 1.02 | locus YDR502C, strain sam2, stronger effect = lower value 0.994 | locus YEL003W, strain gim4, stronger effect = lower value 1.01 | locus YEL037C, strain rad23, stronger effect = lower value 1.02 | locus YEL061C, strain CIN8 (second series), stronger effect = lower value 1.01 | locus YEL061C, strain CIN8, stronger effect = lower value 1 | locus YER015W, strain faa2, stronger effect = lower value 1.01 | locus YER016W, strain bim1, stronger effect = lower value 1 | locus YER110C, stronger effect = lower value 1 | locus YER111C, strain swi4, stronger effect = lower value 1.01 | locus YER155C, strain BEM2 (second series), stronger effect = lower value 0.995 | locus YER155C, strain BEM2, stronger effect = lower value 1.01 | locus YER167W, strain BCK2, stronger effect = lower value 1.01 | locus YFR010W, strain ubp6, stronger effect = lower value 1 | locus YGL078C, strain dbp3, stronger effect = lower value 0.984 | locus YGL086W, strain mad1, stronger effect = lower value 0.982 | locus YGL167C, strain pmr1, stronger effect = lower value 1.01 | locus YGL173C, strain kem1, stronger effect = lower value 1 | locus YGL227W, strain vid30, stronger effect = lower value 1.04 | locus YGL240W, strain doc1, stronger effect = lower value 1.01 | locus YGL248W, strain PDE1, stronger effect = lower value 1 | locus YGL253W, strain hxk2, stronger effect = lower value 1.02 | locus YGR078C, strain PAC10, stronger effect = lower value 1 | locus YGR135W, strain pre9, stronger effect = lower value 0.987 | locus YGR252W, strain gcn5, stronger effect = lower value 0.967 | locus YHR013C, strain ard1, stronger effect = lower value 1 | locus YHR027C, strain rpn1, stronger effect = lower value 1.02 | locus YHR030C, strain SLT2, stronger effect = lower value 1 and 0.979 | locus YHR079C, strain IRE1 (second series), stronger effect = lower value 0.992 | locus YHR079C, strain IRE1, stronger effect = lower value 0.98 | locus YHR094C, strain hxt1, stronger effect = lower value 0.999 | locus YHR129C, strain ARP1, stronger effect = lower value 1.01 | locus YHR142W, strain chs7, stronger effect = lower value 1.05 | locus YHR200W, strain rpn10, stronger effect = lower value 1 | locus YIL066C, strain RNR3, stronger effect = lower value 1 | locus YIL073C, strain SPO22, stronger effect = lower value 1.02 | locus YIL125W, strain kgd1, stronger effect = lower value 0.998 | locus YIR030C, strain dcg1, stronger effect = lower value 0.997 | locus YJL092W, strain hpr5, stronger effect = lower value 1.02 | locus YJL095W, strain BCK1 (second series), stronger effect = lower value 1.02 | locus YJL095W, strain BCK1, stronger effect = lower value 0.987 and 0.979 | locus YJL115W, strain asf1, stronger effect = lower value 1.03 | locus YJL129C, strain trk1, stronger effect = lower value 1.05 | locus YJL134W, strain LCB3, stronger effect = lower value 1.01 | locus YJL154C, strain vps35, stronger effect = lower value 1.04 | locus YJL164C, strain tpk1, stronger effect = lower value 0.997 | locus YJL166W, strain qcr8, stronger effect = lower value 1.03 | locus YJL168C, strain set2, stronger effect = lower value 0.998 | locus YJL187C, strain SWE1 (second series), stronger effect = lower value 1.01 | locus YJR043C, strain POL32, stronger effect = lower value 0.992 | locus YJR066W, strain TOR1, stronger effect = lower value 0.928
